Measurements taken from PubChem BioAssay (NCI).
This is part of a sample that, as a whole, favours compounds with a hit. Of some 83,000 tested, about 20% had one in any assay.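 The test compound was applied at a single concentration to cells in 96-well plates for 48 hours, and percent growth was recorded.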 Calls of active or inactive are those of the source.

Each molecule was assayed on NCI-H460 lung (assay: NCI-60 one-dose screen, 48 h (100 = growth as untreated, 0 = no growth, -100 = all killed)). Conditions: 10 µM unless noted.
Procedure: Growth inhibition of the NCI-H460 human Non-Small Cell Lung tumor cell line is measured as a screen for anti-cancer activity. Cells are grown in 96 well plates and exposed to the test compound for 48 hours. Compounds are tested at a single concentration, which is 10^-5 M for most compounds. The reported endpoint is percent growth (GI% or GIPRCNT), where numbers from 0 - 100% represent growth inhibition, and numbers from -100% - 0 represent cell death. For example, a value of 40 represents 60% growth inhibition. A value of 0 means no net growth occurred over the course of the experiment. A value of -40 indicates 40% of cells at the beginning of the experiment died by the end of the experiment. A value of -100 means all cells are dead at the end of the experiment.
NCI-60 Human Tumor Cell Lines Screen was performed using the standard one-dose NCI protocol, which is described in more detail at https://dtp.cancer.gov/discovery_development/nci-60/default.htm.
Compounds with GIPRCNT values below 10 were considered active. Activity score was based on GIPRCNT using the following formula: […]
Score is 0 for GIPRCNT values of 100 or above, 50 for GIPRCNT values of 0, and 100 for GIPRCNT values of -100.

SMILES	growth
Cc1nn(-c2ccccc2)c(Cl)c1/C=N\N=c1/sc2ccccc2n1C	107% (inactive)
NS(=O)(=O)c1ccc(CCN2C(=O)C=CC2=O)cc1	115% (inactive)
COc1ccc(-c2nc(S(=O)(=O)c3ccccc3)c(S(=O)CC(=O)N3CCC(C)CC3)o2)cc1 (stereo not given)	80.4% (inactive)
N#C/C(=C\c1ccccn1)c1nc2cc(Cl)ccc2s1	92% (inactive)
C=C1C(=O)O[C@H]2[C@H]1CC/C(COC(=O)NCc1c[nH]c3ccc(F)cc13)=C\CC[C@@]1(C)O[C@@H]21	27.9% (inactive)
CCC(CC)NCC(C)(C)O	103% (inactive)
COC(=O)C1=C(C(=O)ON)C2C=CC1(C(Cc1ccccc1)Nc1ccccc1)O2 (stereo not given)	103% (inactive)
O=C(/C=C/c1ccc(F)cc1)c1ccc(NC(=O)N2CCN(c3cc4c(cc3F)c(=O)c(C(=O)O)cn4C3CC3)CC2)cc1	82.9% (inactive)
O=C(CCN1CCCC1)Nc1ccc2c(NCCCc3ccccc3)c3ccccc3nc2c1	-72.2% (active)
CCN1C(=O)N(CC)C2Nn3c(s/c(=C\c4ccc(OC)cc4)c3=O)=NC21 (stereo not given)	32.2% (inactive)
O=C(O)c1ccc(NCc2cn(-c3ccc(C(F)(F)F)cc3)nc2-c2ccc(C(=O)O)cc2)cc1	103% (inactive)
COc1cccc2c1c1nc3cc(C)c(C)cc3nc1n2CCN(C)C	7.95% (active)
O=S(=O)(NCCCNc1nccc(-c2c(-c3cccc(F)c3)nc3sccn23)n1)c1cccc(F)c1	58.3% (inactive)
COc1cc(/C=C\c2cc(OC)c(OC)c(OC)c2)cc(N)c1OC	104% (inactive)
N#Cc1c(NC(=O)NCc2ccccc2)sc2c1CCCC2	2.62% (active)
N#C/C(=C\c1c(-c2ccccc2)[nH]c2ccccc12)C(=O)c1ccc(Cl)cc1	18.2% (inactive)
O=C1Nc2cc(-c3ccc(NC(=O)C4CC4)cc3)ccc2/C1=C/c1ccc[nH]1	61.4% (inactive)
C/C(=N\NC(=O)CSc1nc2ccccc2c(=O)n1Cc1ccc(S(N)(=O)=O)cc1)c1ccc(F)cc1	103% (inactive)
CCN1C(=O)/C(=C/C(=O)OC)S/C1=N\NC(=O)c1cc2ccc1/C=C\c1ccc(cc1)/C=C\2	104% (inactive)
N/C(=N\C(N)=N\c1nc2ccccc2s1)c1cccc(Cl)c1	51.7% (inactive)

SMILES	growth
CC(=O)N1c2ccccc2NC2=C(C(=O)NC2(C)C)C1c1ccco1 (stereo not given)	98.4% (inactive)
CCCOC(=O)N[C@H]1CCc2cc(OC)c(OC)c(OC)c2-c2ccc(SC)c(=O)cc21	0.992% (active)
O=C(NCCc1ccccc1)Nc1ccc2cc3ccc(NC(=O)NCCc4ccccc4)cc3nc2c1	16.8% (inactive)
COc1ccc(C(=O)CSc2nc(-c3cc(OC)ccc3OC)cc(-c3ccc(Cl)cc3)c2C#N)cc1	25.4% (inactive)
Cc1c2cc[nH]c(=O)c2c(C)c2c1[nH]c1cc(OCCN3CCN(C)CC3)ccc12	-20.5% (active)
COc1cc(C(=O)Nc2cc3c(cc2Oc2cc(C)cc(C)c2)C(=O)N(C)[C@@H](CC(=O)N(C)O)C(=O)N3)c(Br)c(OC)c1OC	-14.7% (active)
Nc1n[nH]c2cccc(C#Cc3cccc(C(=O)Nc4cccc(C(F)(F)F)c4)c3)c12	74.7% (inactive)
Cc1c(C(=O)NCCC(=O)NO)sc2ncnc(Nc3ccc(F)c(Cl)c3)c12	100% (inactive)
COc1cc(C2C3=C(COC3=O)N(CCO)c3cc4c(cc32)OCO4)cc(OC)c1OC (stereo not given)	-54.3% (active)
CCCCOc1ccc(/C=N/Nc2cc(C)nc3ccc(Br)cc23)cc1	-34.6% (active)
CCNC(=O)Oc1ccc(/C(=C(\C)c2ccccc2)c2ccc(OCCCN(C)C)cc2)cc1	87.1% (inactive)
N#CC(C(=O)/C(=N/NC(=O)c1ccccc1O)C(C#N)c1ccccc1)c1ccccc1 (stereo not given)	24.3% (inactive)
N/C(=N\C(N)=N\c1nc2ccccc2s1)c1ccnc(Br)c1	16.4% (inactive)
CN(C)c1ccc(C2C(C#N)=C(/N=C/c3ccccc3)Oc3c2ccc2ccccc32)cc1 (stereo not given)	51.3% (inactive)
Cn1ccnc1C(=O)/C=C/c1ccc(CC(=O)Nc2ccc(F)cc2)cc1	3.59% (active)
OCc1cnccc1NCCCCOc1ccc(Oc2ccccc2)cc1	69.6% (inactive)
COc1ccc(/C=N/NC(=O)c2cnn3c2NC(c2ccccc2)C3)cc1OC (stereo not given)	28.3% (inactive)
O=C(/C=C/c1c(-c2ccc(Cl)cc2)nn(-c2ccccc2)c1C(F)(F)F)c1ccc(Cl)cc1	82.3% (inactive)
C=C1C(=O)O[C@H]2[C@H]1CC/C(CNS(=O)(=O)c1cccc3ccccc13)=C\CC[C@@]1(C)O[C@@H]21	73.8% (inactive)
O=C1OC(Cc2ccccc2)C1c1ccccc1 (stereo not given)	107% (inactive)
